# Several values for one entry are separate records, joined by “and”; a condition that tells them apart may be missing. Equal entries are not always repeated. Records with an inconclusive call do not appear. Entries that show only a call come without a potency. Where a structure was tested more than once in an assay, its records may differ in their call. Activity calls are given as the source filed them. Unless noted, calls come from the whole dose curve; as a rule, active = well fitted curve in the direction sought with a large enough effect in the repeat runs; inconclusive = weak or mixed curves; inactive = no such curve, though single readings can be large; an effect the other way counts as inactive or inconclusive.
# How the values were obtained:
# [1] = qHTS assay to identify small molecule agonists of H2AX (AID 1224845; active = well fitted activation curve with a large enough effect in the signal ratio in the repeat runs, not every such curve was filed as active; the % refers to the signal ratio; note: potency is the fitted concentration of half-maximal effect); conditions: CHO-K1 phospho-H2AX Ser139 HTRF, 3 h; series mostly up to 154 µM
# Method in brief: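 Phospho-H2AX Ser139 measured by HTRF (ex 320 nm; em 665 and 620 nm) after 24 hr antibody incubation. Compounds, 15 concentrations, 0.76% DMSO, were applied to CHO-K1 cells for 3hr at 37C before lysis.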
# [2] = qHTS assay to identify small molecule agonists of H2AX - cell viability counter screen (AID 1224847; calls by dose curve; note: nearly all actives have a fitted effect of over 30% in size; note: potency is the fitted concentration of half-maximal effect); conditions: CHO-K1 viability, CellTiter-Glo luminescence, 3 h; series mostly up to 154 µM
# Method in brief: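 CHO-K1 cells plated overnight at 37C, then exposed 3 h at 37C to compounds at 15 concentrations (0.76% DMSO final). Viability by CellTiter-Glo luminescence after 30 min at room temperature.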
# [3] = qHTS RealTime-Glo MT Cell Viability Assay in HepG2 cells - 24 hour (AID 1224867); conditions: RealTime-Glo luminescence; series mostly up to 76.8 µM; note: nearly all actives have a fitted effect of over 50% in size; note: potency is the fitted concentration of half-maximal effect
# Method in brief: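 Cells + NanoLuc/prosubstrate dispensed (600 cells/well) → 5 h at 37 C/5% CO2 → compounds in DMSO transferred → 40 h incubation at 37 C, luminescence read at 0, 8, 16, 24, 32, 40 h.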
# [4] = qHTS RealTime-Glo MT Cell Viability Assay in HEK293 cells - 32 hour (AID 1224868); conditions: RealTime-Glo luminescence; series mostly up to 76.8 µM; note: nearly all actives have a fitted effect of over 50% in size; note: potency is the fitted concentration of half-maximal effect
# Method in brief: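 Tox21 10K qHTS, HEK293, 600 cells/well, RealTime-Glo reagent co-dispensed with cells; 5 h preincubation, compound by pintool, 37 C, luminescence at 0–40 h.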
# [5] = A CellTox Green Cytotoxicity Assay to monitor cytotoxicity in HEK293 cells - 0 hour (AID 1224869); conditions: CellTox Green fluorescence; series mostly up to 76.8 µM; note: nearly all actives have a fitted effect of over 50% in size
# Method in brief: (§1)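 Homogeneous no-lysis format: HEK293 cell suspension mixed with CellTox Green reagent, seeded, incubated 5 h at 37 C/5% CO2, then dosed by pintool with compound in DMSO.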
# [6] = A CellTox Green Cytotoxicity Assay to monitor cytotoxicity in HEK293 cells - 40 hour (AID 1224871); conditions: CellTox Green fluorescence; series mostly up to 76.8 µM; note: nearly all actives have a fitted effect of over 45% in size; note: potency is the fitted concentration of half-maximal effect
# Method in brief: as §1
# [7] = qHTS RealTime-Glo MT Cell Viability Assay in HepG2 cells - 40 hour (AID 1224870); conditions: RealTime-Glo luminescence; series mostly up to 76.8 µM; note: nearly all actives have a fitted effect of over 50% in size; note: potency is the fitted concentration of half-maximal effect
# Method in brief: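 Real-time viability: cells seeded at 600 per well together with NanoLuc and cell-permeant prosubstrate, compounds added after 5 h incubation. Luminescence tracked at 0, 8, 16, 24, 32 and 40 h of exposure.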
# [8] = qHTS assay to identify small molecule antagonists of the estrogen related receptor (ERR) signaling pathway from Tox21 library (AID 1224848); conditions: ERR reporter cell line, luciferase antagonist mode, 18 h; series mostly up to 92.4 µM; note: nearly all actives have a fitted effect of over 50% in size; note: potency is the fitted concentration of half-maximal effect
# Method in brief: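 Luciferase luminescence (ONE-Glo, 30 min room temperature) was the read-out. Cells of the NTP-supplied ERR line, 2,000 per well, were given 6 h at 37 C before compound addition in DMSO and 18 h exposure at 37 C.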
# [9] = qHTS assay to identify small molecule agonists of the estrogen related receptor (ERR) signaling pathway from Tox21 library (AID 1224849; calls by dose curve; note: nearly all actives have a fitted effect of over 15% in size); conditions: ERR reporter cell line, ONE-Glo luciferase, 18 h; at 92.4 µM (top of the series) unless noted
# Method in brief: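 Reporter cells (ERR, NTP source) treated with Tox21 10K compounds 18 h, 37 C. Readout: ONE-Glo luminescence, 30 min RT.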
SMILES,Potency [1],Potency [2],Potency [3],Potency [4],Potency [5],Potency [6],Potency [7],Potency [8],"activity change, positive = activation [9]",cytotoxicity [5]
CC(C)(C)OO,inactive,inactive,inactive,inactive,inactive,inactive,–,–,–,–
CC(O)C#N (stereo not given),inactive,inactive,inactive,inactive,inactive,inactive,–,–,–,–
Fc1cccc(Cl)c1CCl,inactive,inactive,inactive,inactive,inactive,inactive,inactive,–,–,–
O=[N+]([O-])c1cc(C(F)(F)F)c(Cl)c([N+](=O)[O-])c1Cl,31.8 µM (active),–,21.9 µM (active),5.49 µM (active),inactive,6.16 µM (active),13.8 µM (active),27.3 µM (active),-73.4% (inactive),–
CC(C)OC(=O)C(O)(c1ccc(Cl)cc1)c1ccc(Cl)cc1,80 µM (active),56.6 µM (active),–,21.9 µM (active),inactive,49 µM (active),–,–,–,–
N#Cc1ccccc1N,inactive,inactive,inactive,inactive,inactive,inactive,inactive,–,-12.6% (inactive),–
O=C(Cl)c1ccc(Cl)cc1,inactive,inactive,inactive,–,inactive,inactive,–,–,–,–
N#C/C=C/C#N,inactive,inactive,inactive,–,inactive,–,inactive,–,–,–
CCOC(=O)C1(c2ccccc2)CCN(CCC(C#N)(c2ccccc2)c2ccccc2)CC1,inactive,inactive,inactive,inactive,inactive,–,inactive,–,–,–
COc1cc(C=O)cc2c1[C@H](COC(N)=O)[C@]1(OC(C)=O)ON2C[C@H]2[C@@H]1N2C(C)=O,63.5 µM (active),inactive,–,0.0549 µM (active),inactive,inactive,–,0.273 µM (active),–,–
CCCCCCCCc1ccc(O)cc1,36 µM (active),25.5 µM (active),–,5.53 µM (active),–,19.6 µM (active),–,–,–,–
C[C@@H]1O[C@@H](O[C@H]2C[C@@H](O)[C@]3(CO)[C@H]4[C@H](O)C[C@]5(C)[C@@H](C6=CC(=O)OC6)CC[C@]5(O)[C@@H]4CC[C@]3(O)C2)[C@H](O)[C@H](O)[C@H]1O,inactive,inactive,–,–,inactive,inactive,–,–,–,–
CC(=O)c1ccc(-c2ccccc2)cc1,inactive,inactive,inactive,inactive,inactive,inactive,inactive,–,–,–
CCCCCCCCCCCCBr,inactive,inactive,inactive,inactive,inactive,inactive,inactive,–,–,–
CN(C)C(=S)[S-].CN(C)C(=S)[S-].[Cu+2],2.45 µM (active),27.5 µM (active),2.67 µM (active),1.34 µM (active),–,2.38 µM (active),2.38 µM (active),–,–,-8.31% [at 15.8 µM] (inactive)
c1ccc(OCC2CO2)cc1 (stereo not given),inactive,inactive,inactive,inactive,inactive,inactive,inactive,–,–,–
N#CC(Cl)Cl,inactive,inactive,inactive,–,inactive,–,–,–,-30.9% (inactive),–
CN(C)C(=S)S,29 µM (active) and 4.47 µM (active),inactive,–,11.2 µM (active) and 1.73 µM (active) and 11 µM (active),inactive,9.97 µM (active) and 1.54 µM (active) and 6.92 µM (active),inactive and 9.77 µM (active),–,–,–
CCCN(CC)CC1COC2(CCC(C(C)(C)C)CC2)O1 (stereo not given),inactive,inactive,inactive,inactive,inactive,–,inactive,–,–,–
O=C(NC(=O)c1c(F)cccc1F)Nc1cc(Cl)c(OC(F)(F)C(F)F)c(Cl)c1,inactive,inactive,inactive,inactive,inactive,inactive,inactive,–,–,–
CC1(C)[C@H](C(=O)O[C@H](C#N)c2cccc(Oc3ccccc3)c2)[C@@H]1/C=C(\Cl)C(F)(F)F,inactive,inactive,inactive,inactive,inactive,inactive,inactive,–,–,–
Cc1cc(SCc2sc(-c3ccc(C(F)(F)F)c(F)c3)nc2C)ccc1OCC(=O)O,inactive,101 µM (active),inactive,–,inactive,inactive,inactive,–,-21.2% (inactive),–
CN(CCCC(O)c1cccnc1)N=O (stereo not given),inactive,inactive,–,inactive,inactive,inactive,inactive,–,–,–
CCCCCCCCCCCCCC[P+](CCCCCC)(CCCCCC)CCCCCC (tested in a mixture with another compound),17.9 µM (active),5.05 µM (active),30.9 µM (active),4.9 µM (active),inactive,13.8 µM (active),24.6 µM (active),–,–,–
CCOC(=O)CC(=O)CCl,inactive,inactive,inactive,43.6 µM (active),inactive,54.9 µM (active),–,–,–,–

SMILES,Potency [1],Potency [2],Potency [3],Potency [4],Potency [5],Potency [6],Potency [7],Potency [8],"activity change, positive = activation [9]",cytotoxicity [5]
ClCc1ccccc1CCl,inactive,inactive,inactive,–,inactive,49 µM (active),inactive,–,–,–
CC(=O)Nc1ccc2c(c1)Cc1ccccc1-2,inactive,inactive,inactive,inactive,inactive,inactive,inactive,–,–,–
CC1(C)C(/C=C(\Cl)C(F)(F)F)C1C(=O)OC(C#N)c1cccc(Oc2ccccc2)c1 (stereo not given),inactive,inactive,inactive,–,inactive,inactive,inactive,–,–,–
CC(Cl)CN(C)C (stereo not given),inactive,inactive,inactive,–,inactive,–,inactive,–,–,–
O=[N+]([O-])c1ccc(Oc2ccc(C(F)(F)F)cc2[N+](=O)[O-])cc1,inactive,inactive,inactive,19.5 µM (active),inactive,inactive,inactive,–,-23.5% (inactive),–
Oc1cc(Cl)c(Cl)c(Cl)c1,inactive,–,inactive,–,inactive,13.1 µM (active),inactive,29.1 µM (active),–,–
CCc1nn(C)c(C(=O)NCc2ccc(C(C)(C)C)cc2)c1Cl,inactive,–,–,0.0347 µM (active),inactive,–,–,0.0486 µM (active),-58.3% (inactive),–
CC(C)OC(=S)S,35.7 µM (active),–,inactive,inactive,inactive,inactive,inactive,–,–,–
C=CC(=O)OCCCCOC(=O)C=C,101 µM (active),–,49 µM (active),34.7 µM (active),inactive,43.6 µM (active),–,inactive,-26.6% (active),–
CC(C)(C)C(O)/C(=C\c1ccc(Cl)cc1Cl)n1cncn1 (stereo not given),inactive,–,–,29.7 µM (active),inactive,–,–,33 µM (active),-63.4% (inactive),–
CC(C)N1C(=O)N(c2ccccc2)CSC1=NC(C)(C)C,inactive,–,–,21.9 µM (active),inactive,inactive,inactive,34.4 µM (active),-49.9% (inactive),–
O=C(CCCN1CCC2(CC1)C(=O)NCN2c1ccccc1)c1ccc(F)cc1,inactive,–,inactive,9.52 µM (active),inactive,19 µM (active),inactive,inactive,–,–
NNC(=O)c1ccccc1,inactive,–,inactive,inactive,inactive,inactive,inactive,–,–,–
CCCCCCCCCCCCCCCC[N+](C)(C)C,inactive,–,inactive and 49 µM (active) and 23.9 µM (active),9.42 µM (active) and 21.9 µM (active) and 8.49 µM (active),inactive,23.7 µM (active) and 43.6 µM (active) and 23.9 µM (active),24.5 µM (active) and 21.3 µM (active),–,–,–
Clc1ccc(-c2ccc(Cl)c(Cl)c2Cl)c(Cl)c1Cl,inactive,–,inactive,–,inactive,inactive,inactive,inactive,–,–
COP(=S)(OC)Oc1cc(Cl)c(Br)cc1Cl,inactive,–,inactive,inactive,inactive,inactive,inactive,–,–,–
O=C(O)C1C2CCC(O2)C1C(=O)O (stereo not given),102 µM (active),–,–,–,inactive,inactive,inactive,inactive,4.71% (inactive),–
CC(C)CCCCCOC(=O)c1ccccc1C(=O)OCCCCCC(C)C,inactive,–,–,inactive,inactive,inactive,inactive,–,–,–
CCOP(=O)(NC(C)C)Oc1ccc(SC)c(C)c1 (stereo not given),inactive,–,inactive,12.3 µM (active),inactive,–,inactive,–,–,–
COc1ccc(OC)c(C=O)c1,inactive,–,–,–,inactive,inactive,inactive,–,–,–
CC(C)[C@H](C(=O)OC(C#N)c1cccc(Oc2ccccc2)c1)c1ccc(OC(F)F)cc1 (stereo not given in full),inactive,–,–,inactive,inactive,inactive,–,15.4 µM (active),-19.1% (inactive),–
C[C@]12CC[C@H](O)C[C@H]1CC[C@@H]1[C@@H]2C[C@@H](O)[C@]2(C)[C@@H](C3=CC(=O)OC3)CC[C@]12O,inactive,–,inactive,0.692 µM (active),inactive,inactive,inactive,3.06 µM (active),-63.4% (active),–
BrCC(Br)c1ccccc1 (stereo not given),inactive,–,inactive,inactive,inactive,inactive,inactive,–,–,–
CN(C)C1CSSSC1,inactive,–,inactive,inactive,inactive,inactive,inactive,inactive,-13.3% (inactive),–
c1ccc2c(c1)OCC(C1=NCCN1)O2 (stereo not given),49.2 µM (active),–,–,–,inactive,23.9 µM (active),–,–,–,–

# Source: PubChem BioAssay (Tox21)
